TIM10 inh: growth inhibitors of TIM10 yeast strain; inhibition, % at 10 µM; S. cerevisiae TIM10 strain growth, BacTiter-Glo luminescence, 24 h; AID 463195; 1.4% of 330,000 active;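 active means inhibition of 40% or more at the single tested concentration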;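 further: wild-type TIM10 isogenic control strain grown at permissive 25 °C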
tim23-1 inh: growth inhibitors of tim23-1 mutant yeast. S. cerevisiae tim23-1 growth, BacTiter-Glo luminescence, 24 h. inhibition, % at 20 µM. 1.3% of 330,000 active. AID 463212;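 active means growth inhibition of the mutant yeast at or above 50%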;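 further: temperature-sensitive mutant grown at 25 °C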
NALP1 inh: NALP1 inhibition; inhibition, % at 10 µM; S. cerevisiae NALP1/ASC/caspase-1 growth, X-gal OD620, 72 h; 0.61% of 280,000 active; in the data active means inhibition mostly above about 24%, no sharp cut-off; inactive means mostly below about 32%
NLRP3 yeast inh: blocks the NALP3 inflammasome reconstituted in yeast; Yeast reconstituted NLRP3/ASC/caspase-1, beta-gal luminescence, 24 h; inhibition, % at 10 µM; 0.39% of 330,000 active; AID 2825;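 active means inhibition of 50% or more; inactive means inhibition below 50%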
tim10-1 inh: inhibits growth of tim10-1 mutant yeast; S. cerevisiae tim10-1 ts strain growth, BacTiter-Glo, 24 h; AID 463190; inhibition, % at 20 µM; 2.2% of 330,000 active;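 active means inhibition of at least 40%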;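 further: mutant grown at 25 °C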
NALP3 confirm: confirmation of NALP3 inhibitors in yeast; shares compounds with NLRP3 yeast inh; yeast expressing human NALP3, luminescence; inhibition, % at 10 µM; 81% of 1,300 active; AID 435006; in the data active means inhibition above about 48%
Casp1-ASC yeast: active in yeast caspase-1-ASC counter-screen for NALP3 inhibitors. inhibition, % at 10 µM. 66% of 1,000 active. shares compounds with NLRP3 yeast inh. yeast expressing Caspase-1-ASC, luminescence counter screen
NALP3 retest: retest-confirmed inhibitor of NALP3 in yeast. 53% of 1,000 active. yeast expressing human NALP3, luminescence read-out. inhibition, % at 10 µM. shares compounds with NLRP3 yeast inh
Hits are given with their value; – = inactive; · = not tested or not shown. Most compounds without a hit are left out; they make up all but 4% or so of the library. Unless noted, no stated cut-off is given here; in the data, active means inhibition above about 50%; inactive means the rest.

SMILES	TIM10 inh	tim23-1 inh	NALP1 inh	NLRP3 yeast inh	tim10-1 inh	NALP3 confirm	Casp1-ASC yeast	NALP3 retest
O=[N+]([O-])c1cc(Br)c(O)c(/C=N/Nc2nnnn2-c2cccc3ccccc23)c1	–	–	–	52.4	–	47.2	·	·
CC(C)NC(=O)[C@]1(C)CCC[C@@]2(C)C3CC[C@@]4(C)C[C@]3(CCC21)CC4=O (some centres undefined)	–	–	·	59	–	–	53	53
Cc1c(C(=O)Nc2cc(F)cc(F)c2)cnn1-c1ccccc1	–	–	–	71	–	76	76	70
CCCCOC(=O)Nc1nnc(CCc2ccccc2)s1	–	–	–	52	–	–	·	·
CCCC(=O)N(CCN1CCOCC1)c1nc2c(OC)ccc(C)c2s1	–	–	–	–	–	·	·	·
CC(=O)N1N=C(c2ccc(Cl)cc2)OC1(C)C	–	–	–	71	–	51	52	–
O=C1/C(=C\c2ccco2)SC(=S)N1c1ccc(O)cc1	–	–	76	81	–	61	–	–
COc1ccc(C2=NN(C(=S)Nc3ccccc3)C(c3ccccc3)C2)cc1 (centres undefined)	–	–	–	–	–	·	·	·
CCc1ccc2oc(-c3ccc(OC)cc3)cc(=Nc3c(C)n(C)n(-c4ccccc4)c3=O)c2c1	–	–	–	53	–	–	54	–
Cc1cccc(NS(=O)(=O)c2ccc(C)c(C(=O)NCCCN3CCOCC3)c2)c1	–	–	·	–	–	·	·	·
Cn1c(N2CCOCC2)c(/C=N/OC(=O)c2cccnc2Cl)c2ccccc21	·	·	–	·	·	·	·	·
Cc1ccc(NN2C(=O)C=C(c3ccccc3)C2=O)cc1	–	–	–	82.7	–	71.8	95.8	62.0
NCCOc1ccccc1-c1ccccc1	–	–	–	54	–	66	56	50
CCSc1nnc(NC(=O)c2cccs2)s1	–	–	–	52.5	–	63.7	–	–
COc1cc(C2C=C(C34CC5CC(CC(C5)C3)C4)NC(=S)N2)cc(OC)c1OC (centres undefined)	–	–	–	–	–	·	·	·
CCCN1CCCc2cc(CN)ccc21	–	–	–	53.9	–	59.8	·	·
CN(C)CC(CCC(CN(C)C)C(=O)c1ccccc1)C(=O)c1ccccc1 (centres undefined)	·	·	26	·	·	·	·	·
CC(C)(C)c1csc(N/N=C/c2cccnc2)n1	–	–	–	58	–	68	76	56
N/C(=N\OC(=O)N1CCOCC1)c1ccccc1	–	–	–	–	–	·	·	·
COc1ccc2oc(C(=O)OCC(=O)N(C)CC(=O)Nc3ccc(F)cc3)c(C)c2c1	–	–	·	–	–	·	·	·
O=C(Nc1ccccc1)c1ccc(S(=O)(=O)N2CCCCC2)cc1	–	–	–	52	–	63	–	–
Cc1cccc(OCc2nc3ccccc3n2C)c1	–	–	–	54	–	72	55	–
N#Cc1c(-c2ccc(F)cc2)noc1N	–	–	–	–	–	·	·	·
CCOC(=O)N1CCN(Cc2cc(=O)oc3ccc4ccccc4c23)CC1	–	–	–	–	–	·	·	·
Nc1c2c(=O)oc(-c3ccccc3)cc2nn1-c1ccccc1	–	–	–	51	–	68	54	–
SMILES	TIM10 inh	tim23-1 inh	NALP1 inh	NLRP3 yeast inh	tim10-1 inh	NALP3 confirm	Casp1-ASC yeast	NALP3 retest
CC1(C)CC(=O)/C(=C\c2cccc([N+](=O)[O-])c2)C(C)(C)N1	–	–	67	59	–	55	–	–
O=C1C(=O)N(CCS(=O)(=O)c2ccccc2)c2ccc(Cl)cc21	–	–	–	–	–	·	·	·
CC(C)COc1ccc(CSCCNC(=S)Nc2ccccc2)cc1	–	–	–	53	–	80	58	–
Cc1cc(OCC(=O)Nc2nccs2)c2c(C)cc(=O)oc2c1	–	–	–	–	–	·	·	·
c1ccc(-c2ccc(-c3cn4c(n3)CCC4)cc2)cc1	–	–	51	66	–	68	87	74
COC(=O)c1c(C)nc2nonc2c1N	–	–	–	–	–	·	·	·
O=c1oc2ccccc2cc1-c1ccc(O)cc1	–	–	–	52	–	–	·	·
COc1ccc(-c2sc3ccc(N4CCOCC4)cc3c2-c2ccc(OC)c(F)c2)cc1	–	–	–	–	–	·	·	·
CCn1c(C)c(C(C)=O)cc(C#N)c1=O	–	–	–	–	–	·	·	·
COc1cc(C2(c3ccc(O)c(OC)c3)C(=O)Nc3c(C)cc(Br)cc32)ccc1O	–	–	·	–	–	·	·	·
COc1ccc(NC(=O)CCCc2nc3ccccc3c(=O)[nH]2)cc1Cl	–	–	·	–	–	·	·	·
CCc1c(C)sc(NC(=O)c2ccccc2[N+](=O)[O-])c1C(N)=O	–	–	–	–	–	·	·	·
Cc1c(/C=N/O)c2ccccn2c1C(=O)c1ccc(F)cc1	–	–	–	62	–	77	–	–
O=C(CN1C(=O)NC2(CCCCC2)C1=O)N1CCOCC1	–	–	·	–	–	·	·	·
O=C(Cn1nc(-c2ccccc2)ccc1=O)N1CCCCC1	–	–	–	–	–	·	·	·
O=Cc1cnc(N2CCN(c3ccccc3)CC2)s1	–	–	39	–	–	·	·	·
COc1ccc(-c2ccc(SCC(=O)NCc3ccco3)nn2)cc1	–	–	–	–	–	–	·	·
c1cc(-c2cc3cc4c(cc3cn2)OCO4)cs1	–	–	·	57	–	51	–	–
CCCCCOc1ccc(CSc2n[nH]c(C)n2)cc1	–	–	–	63.8	–	75.3	70.2	81.6
CC(CCC(=O)O)C1CCC2C3CCC4C[C@H](O)CCC4(C)C3CC(=O)C12C (some centres undefined)	–	–	–	–	–	·	·	·
Cc1cc(N(C)C)ccc1N=Nc1ccc(N)cc1	–	–	·	51	–	–	–	–
Cc1c(CNC(=O)C2CCC(=O)N(CCc3ccccc3)C2)cnn1C (centres undefined)	–	–	–	–	–	·	·	·
CC(C)N(Cc1ccccc1)S(=O)(=O)c1ccc(F)cc1	–	–	–	51	–	56	–	–
O=C(Nc1nnc(CCc2ccccc2)s1)c1cccc(F)c1	–	–	–	–	–	·	·	·
O=C(CCCCl)Oc1ccc2cc(-c3ccc4ccccc4n3)c(=O)oc2c1	–	–	–	–	–	·	·	·
CCc1ccc(N=Nc2ccc(O)c3[nH]cnc23)cc1	–	–	·	50.9	–	–	–	–
Cc1ccc(S(=O)(=O)N(C)/N=C/c2ccc(N(C)C)cc2)cc1	–	–	–	51	–	54	–	–
Cn1c(=NC(=O)COc2ccccc2)sc2ccccc21	–	–	–	59.8	–	–	·	·
COc1ccccc1-c1oc2ccccc2c1C#CC(C)(C)O	–	–	·	71.7	–	59.0	71.2	59.8
NC(=O)N/N=C/c1ccc([N+](=O)[O-])o1	–	–	·	–	–	·	·	·

Bioassay records deposited in PubChem by Sanford-Burnham Center for Chemical Genomics.
